The supplement of paper PMC10849652
The full data set covers some 7,900 targets. This sample favours those with a hit. About 0.6% of all pairs of compound and target were hits.

Key:
Experiment in all cases: log2 fold change, soluble protein after heating vs DMSO (PISA); higher = thermal stabilisation; K562 cells, 10 uM, 30 min; active = over 0.2 and 3.5 SD of the protein, either way, in both replicates (recomputed)
[1] = compound: CC[C@@H]1C(=O)N(C)c2cnc(Nc3ccc(C(=O)NC4CCN(C)CC4)cc3OC)nc2N1C1CCCC1
Outline: (§1)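 Soluble protein was quantified by TMTpro 16plex LC-MS/MS after channel sums were equalised. It was obtained as the supernatant after 21,000xg for 90 min from pooled aliquots of K562 cells (2×10^6 cells/mL, 10 μM compound, 30 min) heated for 3 min across 48°C-58°C and extracted in PBS with 0.5% NP-40 at 4°C. Thermal stability values are relative to control samples and come from duplicates. They are given as log2 fold changes.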

[2] = compound: CC[C@H](C)N1C=C(C2=C(C=C(C=C21)C3=CN=C(C=C3)N4CCNCC4)C(=O)NCC5=C(C=C(NC5=O)C)C)C
Outline: as §1

[3] = compound: CC[C@H](C)[C@@H](C(=O)N[C@@H]([C@@H](C)O)C(=O)N[C@@H](CC(C)C)C(=O)[C@]1(CO1)C)NC(=O)[C@H]([C@@H](C)CC)N(C)C(=O)C [epoxomicin]
Outline: as §1

[4] = compound: CCn1cc(-c2ccnc3[nH]c(-c4cccc(CN(C)C)c4)cc23)c(-c2ccc(NC(=O)N(C)C)cc2)n1
Outline: as §1

[5] = compound: CN(C)CC(=O)Nc1ccc2[nH]c(=O)c3ccccc3c2c1
Outline: as §1

[6] = compound: CN1C2=C(C3=C1C(=O)N(N=C3)CC4=CC(=CC=C4)N)SC(=C2)S(=O)C
Outline: as §1

[7] = compound: CN1CCC(CNc2ccc3ncc(-c4cccc(OC(F)(F)F)c4)n3n2)CC1
Outline: as §1

[8] = compound: CN1CCN(CCOc2cc(OC3CCOCC3)c3c(Nc4c(Cl)ccc5c4OCO5)ncnc3c2)CC1 [saracatinib]
Outline: as §1

[9] = compound: CN1CCN(c2nc(C3=C(c4c[nH]c5ccccc45)C(=O)NC3=O)c3ccccc3n2)CC1 [sotrastaurin]
Outline: as §1

[10] = compound: CN1CC[C@H](c2c(O)cc(O)c3c(=O)cc(-c4ccccc4Cl)oc23)[C@H](O)C1 [alvocidib]
Outline: as §1

[11] = compound: CNC(=O)c1ccc(Nc2ncc(C(F)(F)F)c(NCc3nccnc3N(C)S(C)(=O)=O)n2)cc1 [defactinib]
Outline: as §1

[12] = compound: CNCc1ccc(-c2[nH]c3cc(F)cc4c3c2CCNC4=O)cc1 [rucaparib]
Outline: as §1

[13] = compound: CNc1nc(-c2ccc3c(N)n[nH]c3c2)cc(N2C[C@@H](C(=O)NC3CCCCC3)CC[C@H]2C)n1
Outline: as §1

[14] = compound: COC(=O)N[C@@H](C)CNc1nccc(-c2cn(C(C)C)nc2-c2cc(Cl)cc(NS(C)(=O)=O)c2F)n1 [encorafenib]
Outline: as §1

[15] = compound: COC(=O)[C@H](CCSC)NC(=O)C1=C(C=C(C=C1)NC[C@H](CS)N)C2=CC=CC=C2
Outline: as §1

[16] = compound: CCn1c(C(=O)N(C2CC2)C2CC2)cc2c3c(ncn3C)c(Nc3cc(C)n(C)n3)nc21
Outline: as §1

[17] = compound: CN(CCOC1=CC=C(C=C1)C[C@H]2C(=O)NC(=O)S2)C3=CC=CC=N3 (racemic) [rosiglitazone]
Outline: as §1

[18] = compound: CNC(=O)C1=CC=CC=C1NC2=NC(=NC=C2Cl)NC3=C(C=C(C=C3)N4CCOCC4)OC
Outline: as §1

[19] = compound: CC[C@@H]1C(=O)N(C)c2cnc(Nc3ccc(C(=O)N[C@H]4CC[C@H](N5CCN(CC6CC6)CC5)CC4)cc3OC)nc2N1C(C)C [volasertib]
Outline: as §1

[20] = compound: CN1CCc2c(c3ccccc3n2Cc2ccc(C(=O)NO)cc2)C1 [Tubastatin A]
Outline: as §1

Measured: log2 fold change

FIZ1 (UniProt Q96SL8)
Sequence of UniProt Q96SL8 (Q96SL8 whole entry, looked up): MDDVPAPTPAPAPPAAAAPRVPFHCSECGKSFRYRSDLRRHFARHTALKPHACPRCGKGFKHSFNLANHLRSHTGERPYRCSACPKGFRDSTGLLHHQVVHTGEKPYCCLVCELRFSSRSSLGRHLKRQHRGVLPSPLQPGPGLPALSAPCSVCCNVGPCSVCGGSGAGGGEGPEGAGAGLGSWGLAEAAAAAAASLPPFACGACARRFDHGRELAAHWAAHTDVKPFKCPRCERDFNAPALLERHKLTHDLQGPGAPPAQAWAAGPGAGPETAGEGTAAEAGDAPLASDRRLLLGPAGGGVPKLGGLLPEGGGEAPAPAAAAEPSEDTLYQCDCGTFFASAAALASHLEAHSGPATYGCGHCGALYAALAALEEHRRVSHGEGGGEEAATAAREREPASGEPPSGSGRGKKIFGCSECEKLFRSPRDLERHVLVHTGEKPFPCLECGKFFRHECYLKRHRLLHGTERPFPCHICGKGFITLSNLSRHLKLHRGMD
inactive: [1] 0.169 | [2] 0.088 | [3] -0.071 | [4] -0.125 | [5] -0.06 | [6] 0.138 | [7] 0.024 | [8] 0.149 | [9] 0 | [10] 0.141 | [11] 0.06 | [12] -0.012 | [13] -0.095 | [14] 0.069 | [15] 0.108

GOLGA6B (UniProt A6NDN3)
Sequence of UniProt A6NDN3 (A6NDN3 whole entry, looked up): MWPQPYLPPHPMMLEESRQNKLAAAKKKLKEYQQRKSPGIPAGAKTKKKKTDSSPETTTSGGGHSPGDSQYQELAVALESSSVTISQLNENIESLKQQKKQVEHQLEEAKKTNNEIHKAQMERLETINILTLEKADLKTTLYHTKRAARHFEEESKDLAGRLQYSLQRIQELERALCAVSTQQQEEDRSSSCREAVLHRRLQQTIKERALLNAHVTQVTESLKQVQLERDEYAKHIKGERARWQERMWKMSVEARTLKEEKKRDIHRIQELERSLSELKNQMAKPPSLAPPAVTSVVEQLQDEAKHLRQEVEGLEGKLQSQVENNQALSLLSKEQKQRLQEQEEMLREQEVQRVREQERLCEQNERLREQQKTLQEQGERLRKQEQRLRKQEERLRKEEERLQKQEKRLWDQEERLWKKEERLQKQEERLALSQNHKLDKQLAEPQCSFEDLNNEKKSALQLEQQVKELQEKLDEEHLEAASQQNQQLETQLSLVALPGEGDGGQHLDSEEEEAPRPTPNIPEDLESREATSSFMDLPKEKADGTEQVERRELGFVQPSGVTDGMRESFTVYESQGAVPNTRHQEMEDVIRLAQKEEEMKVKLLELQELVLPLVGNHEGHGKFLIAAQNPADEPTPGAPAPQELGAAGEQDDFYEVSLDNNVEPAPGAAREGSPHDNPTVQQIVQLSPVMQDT
inactive: [3] -0.061 | [16] 0.07 | [4] -0.185 | [5] 0.327 | [17] 0.084 | [7] 0.067 | [9] 0.068 | [18] -0.066 | [11] -0.211 | [15] -0.475
active: [2] -0.579

H3-3A (UniProt P84243)
inactive: [1] -0.083 | [19] -0.239 | [2] 0.147 | [16] -0.123 | [5] -0.083 | [17] 0.076 | [6] 0.045 | [8] -0.094 | [9] -0.356 | [10] -0.063 | [20] 0.203 | [18] 0.002 | [11] 0 | [12] 0.031 | [13] 0.189 | [14] 0.034 | [15] 0.102

HDAC10 (UniProt Q969S8)
inactive: [1] -0.113 | [19] -0.041 | [2] 0.028 | [16] -0.005 | [4] -0.179 | [5] 0.224 | [17] 0.12 | [6] -0.107 | [7] 0.055 | [8] -0.04 | [10] 0.011 | [20] 0.458 | [18] 0.108 | [11] 0.067 | [12] 0.024 | [13] -0.02 | [14] 0.024 | [15] -0.137

FBXO9 (UniProt Q9UK97)
inactive: [1] -0.17 | [2] 0.06 | [16] 0.086 | [4] 0.009 | [5] 0.097 | [17] 0.07 | [6] 0.045 | [7] 0.203 | [8] -0.024 | [10] -0.018 | [20] -0.003 | [18] 0.141 | [11] 0.052 | [12] 0.055 | [13] -0.014 | [14] 0.152 | [15] -0.037
active: [19] -0.545

HNRNPK isoform 3 (UniProt P61978)
inactive: [1] 0.121 | [2] -0.062 | [3] -0.035 | [16] 0.034 | [4] 0.032 | [5] 0.012 | [17] -0.035 | [6] -0.057 | [7] 0.076 | [8] 0.04 | [9] 0.059 | [20] 0.034 | [18] -0.05 | [11] 0.096 | [12] 0.032 | [13] -0.035 | [14] -0.041 | [15] -0.028

GAB2 (UniProt Q9UQC2)
inactive: [1] -0.203 | [19] -0.009 | [3] 0.065 | [16] -0.085 | [4] 0.034 | [5] -0.016 | [6] 0.002 | [7] -0.458 | [8] -0.164 | [9] 0.029 | [10] -0.053 | [20] -0.024 | [18] -0.575 | [11] -0.194 | [12] 0.162 | [13] -0.137 | [14] -0.023 | [15] 0.116

GOPC (UniProt Q9HD26)
inactive: [19] -0.015 | [2] 0.022 | [3] -0.053 | [16] 0 | [4] 0.149 | [5] 0.056 | [17] -0.06 | [6] 0.153 | [7] 0.485 | [8] -0.147 | [9] 0.01 | [10] 0.065 | [20] 0.177 | [18] 0.216 | [11] 0.033 | [13] 0.164 | [15] -0.229

IDH3A isoform 2 (UniProt P50213)
Sequence of UniProt P50213 (P50213 whole entry, looked up): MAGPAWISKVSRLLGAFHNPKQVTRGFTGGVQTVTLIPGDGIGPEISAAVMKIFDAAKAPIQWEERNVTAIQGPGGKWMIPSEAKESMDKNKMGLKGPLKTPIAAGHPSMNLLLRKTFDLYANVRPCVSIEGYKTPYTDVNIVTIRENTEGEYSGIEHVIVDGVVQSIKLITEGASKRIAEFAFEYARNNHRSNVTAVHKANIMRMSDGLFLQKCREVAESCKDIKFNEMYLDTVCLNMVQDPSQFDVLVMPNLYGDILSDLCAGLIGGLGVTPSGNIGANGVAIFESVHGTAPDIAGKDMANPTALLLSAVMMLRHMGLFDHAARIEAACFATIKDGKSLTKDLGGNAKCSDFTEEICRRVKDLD
inactive: [2] -0.056 | [16] -0.14 | [17] 0.003 | [10] -0.206 | [20] 0.138 | [18] -0.117

HBZ, A0A494C057
inactive: [1] 0.203 | [2] -0.079 | [16] -0.008 | [17] -0.188 | [18] 0.005 | [12] -0.058 | [14] -0.094

FOXO3 (UniProt O43524)
Sequence of UniProt O43524 (O43524 whole entry, looked up): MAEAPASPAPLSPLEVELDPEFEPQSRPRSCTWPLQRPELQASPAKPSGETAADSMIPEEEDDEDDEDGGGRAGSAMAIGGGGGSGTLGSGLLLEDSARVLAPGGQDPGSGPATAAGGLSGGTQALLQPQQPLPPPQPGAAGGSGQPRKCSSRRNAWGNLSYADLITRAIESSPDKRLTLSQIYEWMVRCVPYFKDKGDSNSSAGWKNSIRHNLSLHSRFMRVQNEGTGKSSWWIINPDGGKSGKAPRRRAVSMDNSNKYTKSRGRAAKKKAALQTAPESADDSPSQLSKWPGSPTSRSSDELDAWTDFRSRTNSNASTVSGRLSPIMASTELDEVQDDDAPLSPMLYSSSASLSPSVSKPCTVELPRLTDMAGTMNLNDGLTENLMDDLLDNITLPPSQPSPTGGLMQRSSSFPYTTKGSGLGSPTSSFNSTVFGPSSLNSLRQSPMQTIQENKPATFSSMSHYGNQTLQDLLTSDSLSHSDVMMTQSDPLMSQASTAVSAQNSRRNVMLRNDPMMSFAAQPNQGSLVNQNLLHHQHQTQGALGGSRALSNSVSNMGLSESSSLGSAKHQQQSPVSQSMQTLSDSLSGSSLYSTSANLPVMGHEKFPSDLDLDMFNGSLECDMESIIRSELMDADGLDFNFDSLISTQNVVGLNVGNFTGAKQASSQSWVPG
inactive: [1] -0.092 | [19] -0.061 | [3] 0.007 | [16] -0.213 | [4] -0.004 | [5] 0.055 | [6] 0.158 | [7] -0.188 | [8] -0.017 | [9] 0.004 | [10] -0.124 | [20] 0.051 | [18] -0.167 | [11] -0.037 | [12] -0.077 | [13] -0.208 | [14] 0.16 | [15] 0.021

GNL3 (UniProt Q9BVP2)
Sequence of UniProt Q9BVP2 (Q9BVP2 whole entry, looked up): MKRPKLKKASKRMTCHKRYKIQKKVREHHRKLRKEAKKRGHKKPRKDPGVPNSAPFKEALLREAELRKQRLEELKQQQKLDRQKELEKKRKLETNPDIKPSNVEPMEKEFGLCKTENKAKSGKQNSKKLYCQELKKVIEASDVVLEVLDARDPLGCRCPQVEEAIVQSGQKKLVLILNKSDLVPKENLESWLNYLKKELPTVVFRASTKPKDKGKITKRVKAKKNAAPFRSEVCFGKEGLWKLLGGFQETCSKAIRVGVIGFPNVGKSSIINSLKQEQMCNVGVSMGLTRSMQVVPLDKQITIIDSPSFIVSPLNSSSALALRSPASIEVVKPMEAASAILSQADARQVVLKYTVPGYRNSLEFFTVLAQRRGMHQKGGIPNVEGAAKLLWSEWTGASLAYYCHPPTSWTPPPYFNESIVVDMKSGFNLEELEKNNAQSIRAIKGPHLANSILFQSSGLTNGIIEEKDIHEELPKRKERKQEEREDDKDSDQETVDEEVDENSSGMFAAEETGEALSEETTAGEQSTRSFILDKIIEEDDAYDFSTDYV
inactive: [1] 0.018 | [2] -0.197 | [3] -0.06 | [4] 0.118 | [5] 0.002 | [17] 0.046 | [6] -0.103 | [7] 0.081 | [8] -0.124 | [9] 0.03 | [10] 0.145 | [20] 0.304 | [11] 0.005 | [12] -0.052 | [13] 0.044 | [14] -0.065 | [15] 0.015

GOLGA8R (UniProt I6L899)
Sequence of UniProt I6L899 (I6L899 whole entry, looked up): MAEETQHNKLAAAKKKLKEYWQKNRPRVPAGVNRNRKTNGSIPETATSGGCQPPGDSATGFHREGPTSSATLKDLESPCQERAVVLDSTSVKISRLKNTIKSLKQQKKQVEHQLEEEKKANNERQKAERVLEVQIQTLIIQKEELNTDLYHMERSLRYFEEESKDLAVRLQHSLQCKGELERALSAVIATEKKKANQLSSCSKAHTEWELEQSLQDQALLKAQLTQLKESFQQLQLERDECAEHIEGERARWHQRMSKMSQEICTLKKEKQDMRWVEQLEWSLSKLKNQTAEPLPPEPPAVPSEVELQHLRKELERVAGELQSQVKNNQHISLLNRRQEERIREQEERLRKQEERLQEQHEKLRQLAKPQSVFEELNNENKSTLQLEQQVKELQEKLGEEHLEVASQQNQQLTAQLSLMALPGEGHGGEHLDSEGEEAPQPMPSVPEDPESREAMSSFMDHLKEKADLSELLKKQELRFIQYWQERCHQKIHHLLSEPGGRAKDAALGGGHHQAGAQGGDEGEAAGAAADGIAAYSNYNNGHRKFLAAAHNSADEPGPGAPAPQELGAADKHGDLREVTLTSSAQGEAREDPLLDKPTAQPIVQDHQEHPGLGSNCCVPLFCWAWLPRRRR
inactive: [1] -0.036 | [19] -0.4 | [16] -0.233 | [4] -0.182 | [5] 0.191 | [17] 0.074 | [6] -0.003 | [7] -0.033 | [8] -0.126 | [10] 0.018 | [20] 0.253 | [18] -0.148 | [11] -0.197 | [12] 0.189 | [13] 0.246 | [14] -0.098 | [15] -0.086

FAT2 (UniProt Q9NYQ8)
inactive: [1] 0.011 | [19] 0.029 | [3] -0.047 | [16] -0.183 | [4] -0.023 | [5] -0.06 | [17] -0.27 | [6] -0.023 | [7] 0.109 | [8] -0.243 | [10] 0.083 | [20] 0.144 | [18] -0.206 | [11] 0.011 | [12] -0.007 | [13] 0.021 | [14] 0.094 | [15] 0.001

GEMIN2 (UniProt O14893)
Sequence of UniProt O14893 (O14893 whole entry, looked up): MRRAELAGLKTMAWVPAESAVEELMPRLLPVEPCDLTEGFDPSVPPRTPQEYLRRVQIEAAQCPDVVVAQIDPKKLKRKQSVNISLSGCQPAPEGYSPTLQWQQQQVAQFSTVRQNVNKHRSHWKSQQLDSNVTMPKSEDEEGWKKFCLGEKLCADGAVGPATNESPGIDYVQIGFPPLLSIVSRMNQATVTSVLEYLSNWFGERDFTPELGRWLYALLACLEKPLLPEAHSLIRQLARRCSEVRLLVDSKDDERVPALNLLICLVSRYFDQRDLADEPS
inactive: [1] -0.203 | [19] -0.061 | [2] -0.057 | [3] 0.011 | [4] 0.013 | [5] 0.019 | [17] 0.059 | [6] 0.101 | [7] 0.031 | [8] 0.001 | [9] 0.067 | [10] 0.009 | [11] -0.041 | [12] 0.136 | [13] 0.013 | [14] 0.151 | [15] 0.072

GSE1 (UniProt Q14687)
Sequence of UniProt Q14687 (Q14687 whole entry, looked up): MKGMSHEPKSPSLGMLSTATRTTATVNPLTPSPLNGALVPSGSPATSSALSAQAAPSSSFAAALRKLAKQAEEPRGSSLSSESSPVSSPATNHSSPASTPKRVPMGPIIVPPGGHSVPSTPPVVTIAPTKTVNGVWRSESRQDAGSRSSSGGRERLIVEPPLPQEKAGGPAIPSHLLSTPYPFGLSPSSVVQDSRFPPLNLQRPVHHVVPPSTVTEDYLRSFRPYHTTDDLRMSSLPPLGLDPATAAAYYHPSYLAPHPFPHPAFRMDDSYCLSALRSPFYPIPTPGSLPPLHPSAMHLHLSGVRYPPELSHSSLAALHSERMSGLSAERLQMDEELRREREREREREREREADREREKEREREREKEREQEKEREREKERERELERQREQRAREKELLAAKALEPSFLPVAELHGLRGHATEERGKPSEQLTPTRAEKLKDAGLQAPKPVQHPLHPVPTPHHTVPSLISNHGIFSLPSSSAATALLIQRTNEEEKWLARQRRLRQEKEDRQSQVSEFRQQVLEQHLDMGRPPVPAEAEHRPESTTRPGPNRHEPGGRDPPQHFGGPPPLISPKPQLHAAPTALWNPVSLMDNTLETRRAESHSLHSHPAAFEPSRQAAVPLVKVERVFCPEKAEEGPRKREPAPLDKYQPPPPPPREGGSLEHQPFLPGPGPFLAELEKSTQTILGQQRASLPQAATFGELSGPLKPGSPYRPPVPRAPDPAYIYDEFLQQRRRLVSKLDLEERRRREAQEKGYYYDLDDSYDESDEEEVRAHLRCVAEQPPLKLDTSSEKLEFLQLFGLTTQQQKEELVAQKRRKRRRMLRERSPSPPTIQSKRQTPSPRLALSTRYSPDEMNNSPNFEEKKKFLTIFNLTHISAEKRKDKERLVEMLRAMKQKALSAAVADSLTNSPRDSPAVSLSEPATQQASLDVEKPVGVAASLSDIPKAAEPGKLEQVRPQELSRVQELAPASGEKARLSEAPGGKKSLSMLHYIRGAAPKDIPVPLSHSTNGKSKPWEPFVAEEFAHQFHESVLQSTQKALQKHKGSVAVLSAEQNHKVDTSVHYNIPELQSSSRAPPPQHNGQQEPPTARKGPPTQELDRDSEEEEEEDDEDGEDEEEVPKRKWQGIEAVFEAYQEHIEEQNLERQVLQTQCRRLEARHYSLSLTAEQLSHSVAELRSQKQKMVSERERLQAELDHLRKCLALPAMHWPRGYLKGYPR
active: [15] -0.498
inactive: [2] -0.003 | [5] -0.117 | [17] 0.151 | [6] -0.004 | [8] -0.077 | [10] -0.186 | [11] 0.027 | [13] -0.014
